The whole screen tested about 1,800 compounds, of which about 50 (3%) showed activity. Many of the other results were omitted from the sample, so actives are more common in it than they were. Unmarked numbers belong to inactive results.
Each compound was assayed on mouse p16Ink4a+/- lung fibroblasts (INKBRITE, bleomycin-injured) (assay: percentage of GFP+ (p16Ink4a+) fibroblasts among all cells in well; higher = less depletion of p16Ink4a+ cells, active = 20 or less). Conditions: 1 µM; 3 days.

| Compound | percentage of GFP+ |
| --- | --- |
| CC(C)[C@]12O[C@H]1[C@@H]1O[C@]13[C@]1(O[C@H]1C[C@H]1C4=C(CC[C@@]13C)C(=O)OC4)[C@@H]2O [Triptolide] | 4.17% (active) |
| Cc1cc(C(=O)CN2CCCC2)c(C)n1-c1ccc(F)cc1 | 51.3% |
| CC[C@@H]1[C@@H](C)O[C@@](O)([C@@H](C)[C@H](O)[C@H](C)[C@H]2OC(=O)/C=C/C=C/[C@H](C)[C@H]([C@@H](C)[C@@H](O)[C@H](C)[C@@]3(O)C[C@@H](O[C@H]4C[C@H](O)[C@H](O)[C@H](C)O4)[C@H](CC)[C@@H](C)O3)OC(=O)/C=C/C=C/[C@H]2C)C[C@H]1O[C@H]1C[C@H](O)[C@H](O)[C@H](C)O1 [Elaiophylin] | 11.1% (active) |
| CN1CCN(c2nc3ccccc3nc2Cl)CC1 | 42.1% |
| CCC1(C)CC(=O)NC(=O)C1 [Bemegride] | 48.1% |
| O=[N+]([O-])c1ncc[nH]1 [Azomycin] | 43.5% |
| Cc1ccccc1-n1c(Cn2ncc3c(N)ncnc32)nc2cccc(C)c2c1=O | 38.7% |
| C=CC[C@]1(O)CC[C@H]2[C@@H]3CCC4=CC(=O)CCC4=C3C=C[C@@]21C [Altrenogest] | 48.5% |
| O=P1(NCCCl)OCCCN1CCCl (stereo not given) [Ifosfamide] | 45.7% |
| C[C@](O)(COc1ccc(C#N)cc1)C(=O)Nc1ccc(C#N)c(C(F)(F)F)c1 | 43.3% |
| CCC1=C[C@@H]2CN3CCc4c([nH]c5ccccc45)[C@@](C(=O)OC)(C2)[C@@H]13 [Catharanthine] | 47.9% |
| CCCN1C[C@H](CSC)C[C@@H]2c3cccc4[nH]cc(c34)C[C@H]21 [Pergolide] | 54.5% |
| CO[C@H]1CCC(O[C@H]2C[C@H]([C@]3(C)CC[C@]4(C[C@H](O)[C@@H](C)[C@@H]([C@@H](C)/C=C(\C)C(=O)[C@H](C)C[C@H](C)C(=O)O)O4)O3)O[C@]3(O[C@@H]([C@H]4O[C@@](O)(CO)[C@H](C)C[C@@H]4C)C[C@@H]3C)[C@@H]2C)O[C@@H]1C (stereo not given in full) [Nanchangmycin] | 18.5% (active) |
| CN1CCC(c2c[nH]c3ccc(O)cc23)CC1 | 45.6% |
| CN1c2ccccc2C(NCCCCCCC(=O)O)c2ccc(Cl)cc2S1(=O)=O (stereo not given) [Tianeptine] | 29.5% |
